These entries were drawn from the full list.
aSyn UTR act = Activators via SNCA 5'UTR binding, MLPCN. alpha-synuclein 5'UTR reporter, activators screen. activity score, % (tested at 7.5 µM), hits read low. 300,000 compounds, 7.1% hits; in the data active = activity score below about -60%
* hit, by the source's call.

SMILES | aSyn UTR act
Cc1ccc(-c2noc(-c3cc4ccccc4oc3=O)n2)cc1 | -80*
CCCC(=O)N1CCN(c2ccc(NC(=O)c3ccc([N+](=O)[O-])o3)cc2Cl)CC1 | -118*
N/C(=N\OC(=O)c1ccc(Br)o1)c1cccnc1 | -143*
CC(=O)c1ccc(OCc2cc(C(=O)NCCn3nc(C)cc3C)no2)cc1 | -68*
Cc1nnc(SC(=O)N2c3ccccc3Sc3ccccc32)s1 | -66*
Cc1ccsc1/C=N/NC(=O)c1ccc2ccccc2c1 | -216*
COc1cc2c(OC(C)=O)c3c(c(-c4ccc5c(c4)OCO5)c2cc1OC)C(=O)OC3 | 113
COC(=O)c1ccc2nc(NC(=O)CSCC(=O)OCC(=O)c3ccccc3)sc2c1 | -73*
COc1ccc(/C=C/C(=O)Nc2nonc2NC(C)=O)cc1 | -155*
CCOC(=O)CN1C(=O)S/C(=C/c2cc(C)n(-c3ccccn3)c2C)C1=O | -150*
O=C(NCCCn1ccnc1)c1cc2ccccc2oc1=O | -65*
N#CC(C#N)=c1ccc2c(c1)NC1(CCCCC1)N=2 | -337*
COc1ccc(/C(=N/Nc2ncnc3ccccc23)C(=O)O)cc1 | -79*
CCOC(=O)C(NC(=O)CCl)(Nc1sc(C)c(CC)c1C#N)C(F)(F)F (stereo not drawn) | -75*
Brc1ccccc1C1=Nn2c(nnc2-c2ccccc2)SC1 | 58
Cc1ccc(C)c(OCc2cc(C(=O)N3CCN(C(=O)c4ccco4)CC3)no2)c1 | -113*
CCCCCCCCOC(=O)c1c(CSC(=N)N)n(C)c2cc(Br)c(OC(C)=O)cc12 | 41
Cc1nc(/N=C(\N)Nc2ccccc2)nc2ccccc12 | -133*
CCOc1cccc2cc(-c3csc(NC(=O)CCC(=O)NCCN4CCCCC4C)n3)c(=O)oc12 (stereo not drawn) | -135*
O=C(NCCc1ccccc1)c1nccc2ccccc12 | -111*
OCCc1ccc(O)c(-n2nc3ccccc3n2)c1 | -117*
CNc1ccccc1C(=O)OCC(=O)c1ccc(F)cc1 | -70*
Cc1nn(C)cc1CNC(=O)Nc1ccc(Cl)c(Cl)c1 | -145*
c1c2c(cc3sc(N4CCOCC4)nc13)OCCO2 | 94
CSc1nnc2c(n1)OC(C)N(C(=O)c1ccccc1)c1ccccc1-2 (stereo not drawn) | -65*
SMILES | aSyn UTR act
CCOC(=O)Cc1csc(NC(=O)c2ccc(Cl)s2)n1 | -119*
Cc1nnsc1S(=O)c1ccc(F)cc1 (stereo not drawn) | -68*
CN(C)/C=N/c1nc2ccc3c(c2s1)CCCC3 | -138*
O=C(COc1ccc([N+](=O)[O-])cc1)NNC(=O)c1cccs1 | -78*
N#Cc1c(/N=C/c2ccc(-c3ccccc3C(=O)O)o2)sc2c1CCCC2 | -78*
CS(=O)(=O)Oc1ccc2c(c1)O/C(=C\C=C\c1ccccc1)C2=O | -81*
COC(=O)/C=C/COc1ccccc1[N+](=O)[O-] | -63*
CCOc1cccc2cc(C(=O)NCCC3=CCCCC3)c(=O)oc12 | -95*
O=C(CCl)N1c2ccccc2SCC1c1ccccc1 (stereo not drawn) | -64*
COC(=O)c1cc(Cl)c(NC(=O)c2cc3ccccc3o2)cc1OC | -154*
Cc1ccc(/C=N/N2CCN(c3ccccn3)CC2)cc1 | -105*
O=C1/C(=C/N(C(=O)c2ccco2)c2ccc(Cl)cc2)Sc2ccccc21 | -184*
Cn1nc([N+](=O)[O-])nc1Sc1nnc(-c2ccccc2)o1 | 92
COc1ccc(-c2nsc3c(N4CCCCC4)ncnc23)cc1 | 85
CCC(CC)c1nnc(NC(=O)c2ccc3ccccc3n2)s1 | -86*
O=C(CCSc1ccccc1)Nc1ccccc1Br | -91*
Cc1ccc2cc(CN(CCN(C)C)C(=O)Nc3ccc(Cl)cc3)c(=O)[nH]c2c1 | -83*
Cc1cc(Cl)c2oc(C(=O)N(C)Cc3ccon3)c(C)c2c1 | -104*
CC1Cc2cc(S(=O)(=O)NCc3ccccc3)ccc2N1C(=O)C1CC1 (stereo not drawn) | -65*
CCOC(=O)C1CCN(c2c(Nc3ccc4c(c3)OCCO4)c(=O)c2=O)CC1 | -78*
O=C(Nc1nc2c(s1)CCCC2)c1cccnc1 | -164*
COc1cc(-c2noc(C)c2C#Cc2ccccn2)cc(OC)c1OC | 86
O=C(CNC(=O)c1ccccc1C(=O)O)c1ccccc1 | -127*
O=C(c1ccccc1)c1cccc(NC(=O)c2ccc(Br)o2)c1 | -90*
N#C/C(=C/c1ccc(N2CCCCC2)o1)C(=O)Nc1ccc(Cl)cc1 | -152*
SMILES | aSyn UTR act
O=C(N/N=C/c1cccc(OC(=O)c2ccco2)c1)c1ccc(F)cc1 | -104*
Cc1ccc(CN(C(=O)c2cc3ccccc3oc2=O)C2CCS(=O)(=O)C2)cc1 (stereo not drawn) | -104*
Cc1ccc2nc(/C(C#N)=C/c3ccc(O)c(O)c3)[nH]c2c1 | -222*
Cc1ccc(N/C=C/c2onc(C)c2[N+](=O)[O-])cc1 | -134*
O=C(COC(=O)c1ccc2c(c1Cl)C(=O)c1ccccc1C2=O)NC1CC1 | -66*
O=C(NC(=S)Nc1cccnc1Cl)c1ccco1 | -62*
Clc1ccc(/C=C/c2nc3ccccc3[nH]2)c(Cl)c1 | 68
COc1ccc(-n2nnnc2SCc2nc3ccccc3s2)cc1 | -161*
Cc1ccc(-c2csc(NC(=S)NC(=O)c3cc4ccccc4o3)n2)cc1 | -66*
CCC(C)NC(=O)c1cn(-c2cccc(C)n2)cn1 (stereo not drawn) | -110*
CCC(=O)Nc1sc(C(=O)Nc2ccccc2F)c(C)c1C(=O)OC | -64*
O=C(/C=C/c1cccnc1)c1cccc(O)c1 | -88*
